Most compounds without a hit are left out; they make up all but 1.9% or so of the library.
VLA-4 antagonist – inhibitors of LDV-FITC ligand binding to Mn2+-activated human VLA-4 integrin. inhibition, % at 10 µM (by protocol). Jurkat cells, LDV-FITC binding with Mn2+, flow cytometry; 100% = Mn2+-driven binding gain fully reversed. P13612. 24,000 compounds, 0.2% hits;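 active = inhibition above 50%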
FPRL1 binder – human FPRL1 ligand, with FPR counter-screen. inhibition, % (test concentration not listed). 24,000 compounds, 0.3% hits. P25090. FPRL1-expressing cells, fluorescent ligand binding inhibition, flow cytometry
FPR ligand – ligands of human FPR, also counter-screen for FPRL1 ligands; FPR-expressing cells, fluorescent ligand binding, flow cytometry; inhibition, % (test concentration not listed); 24,000 compounds, 0.74% hits; AID 440
VLA-4 allo ag – allosterically activates the human VLA-4 integrin; Jurkat cells, LDV-FITC binding, flow cytometry; activation, % at 10 µM (by protocol); 24,000 tested, under 10 active;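 active = fluorescent ligand binding to cells raised by more than 40% of the manganese-induced maximum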
Autofluor Jurkat – counter-screen for VLA-4 integrin: compound autofluorescence in Jurkat cells; flow cytometry; hits give high values; 1 = vehicle-only cell background; fluorescence ratio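 (tested at 10 µM compound in the well)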; 24,000 compounds, 0.61% hits; AID 576;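 active = fluorescence ratio above 2.44, which is 1 plus 3 SD of all ratios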;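 also: green fluorescence of cells measured with 488 nm excitation and 530 nm emission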
Prostate diff – LNCaP prostate cell differentiation activation; flow cytometry side scatter, 4 d; side scatter shift, % at 10 µM; 24,000 compounds, 0.56% hits;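 active = side scatter shift above 30%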;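 also: androgen-responsive LNCaP prostate cancer cells in charcoal-stripped serum medium; higher shift means more granular cells and more differentiation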
Large screens that a line does not name were inactive. Rule as the data show it, unless noted: active = inhibition above about 30%; inconclusive = no clear call, values can overlap the other calls; inactive = below that.

CCOc1ccc(C2SCC(=O)Nc3c2c(=O)[nH]n3C2CCCCCC2)cc1 (centres undefined)	Prostate diff 34
COc1ccc(C2SCC(=O)Nc3c2c(=O)[nH]n3C2CCCCCC2)cc1OC (centres undefined)	none
Cc1ccc2c(c1)[C@@H]1CN(C)CC[C@@H]1N2C(=O)Nc1cccc(C(F)(F)F)c1	Prostate diff 55
O=C1C2CCCN2C(c2cccnc2)N1c1nccs1 (centres undefined)	none
O=c1c2ccccc2[se]n1-c1ccccc1	VLA-4 allo ag 40
CN1CCN(c2c[nH]c(=O)[nH]c2=O)CC1	none

Source: PubChem BioAssay
